A selection: hits, their analogues and other compounds. The true share with any hit is near 1.3%.
PKA-R2B act – activates the human PKA-R2B holoenzyme complex. hit rate 0.079% among 340,000. activation, % at 11.4 µM. PKA-R2B holoenzyme dissociation, Cy5-IP20 fluorescence polarization; R2B truncated from residue 108, S112A mutant; 0% DMSO only, 100% 113 µM cGMP. P22694+P31323. AID 504700;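 active = activation above a cutoff set at the mean over all compounds plus 3 SD, cut at about 18% in these data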;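 note: higher means more holoenzyme dissociation and a rise in polarization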
E coli Lon inh – inhibits E. coli Lon protease; purified E. coli Lon protease, fluorescence polarization; AID 602123; hit rate 0.42% among 360,000; P0A9M0; inhibition, % at 7.94 µM; in the data active = inhibition above about 13%, passing the limit was not always enough
Rin1 Abl inh – blocks binding of human Rin1 to Abl | P00519+Q13671 | TR-FRET Rin1/Abl binding, biochemical | inhibition, % at 7.35 µM | hit rate 0.4% among 360,000; in the data active = inhibition above about 5%, passing the limit was not always enough
IDE cell activ – IDE (human) activation, cell-based; activation, % at 5.96 µM; hit rate 0.073% among 340,000; HEK cells, FAbeta-B cleavage, fluorescence polarization; 0% vehicle, 100% cell-free pure enzyme wells; AID 493087;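 active = activation above the mean of all tested compounds plus 3 SD, set per screening campaign, cut at about 17% in these data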
PKA-R1A activ – activators of PKA-R1A complex. hit rate 0.083% among 340,000. activation, % at 11.4 µM. P00514+P68181. PKA-R1A dissociation, Cy5-IP20 fluorescence polarization; scaled: DMSO 0%, 113 µM cGMP 100%. AID 504707;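 active = percent activation above the mean of all tested compounds plus 3 SD, cut at about 19% in these data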;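 note: higher means more PKAc released from R1A so a rise in polarization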
IDE cell inh – cellular human IDE inhibition | P14735 | HEK cells, FAbetaB cleavage, fluorescence polarization | inhibition, % at 5.59 µM | hit rate 0.41% among 320,000 | AID 434962;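 active = percent inhibition above the average of all tested compounds plus 3 SD, set per screening campaign, cut at about 16% in these data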;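 note: IDE supplied by intact live HEK cells; FP after avidin binding of uncleaved biotin substrate so inhibition keeps polarization high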
Numbers stand for hits; i = inactive; nt = no result shown.

SMILES	PKA-R2B act	E coli Lon inh	Rin1 Abl inh	IDE cell activ	PKA-R1A activ	IDE cell inh
CC(NC(=O)Cc1ccccc1)c1ccc(F)cc1 (stereo unspecified)	i	i	i	i	i	i
CCOC(=O)c1ccccc1NC(=O)CSc1nc2[nH]ncc2c(=O)[nH]1	i	i	i	i	i	i
O=C(NN1C(=O)/C(=C/c2cccs2)SC1=S)c1cccnc1	nt	i	i	nt	nt	i
C=CCn1c(O)c(C2=c3ccccc3=NC2=O)sc1=Nc1ccc(O)cc1	i	i	i	19	i	i
CCCC(C(=O)NC1=NCCS1)c1ccccc1 (stereo unspecified)	i	i	i	i	i	i
COc1cc(N)c2ncccc2c1SC	i	i	i	nt	i	nt
COc1cc(/C=C2\SC(=S)N(NC(=O)c3cccc(O)c3)C2=O)ccc1O	i	i	i	i	i	nt
COC(=O)c1ccc(=O)c2nc3/c(=C/O)c(O)cc(=O)c3[nH]c12	i	i	38	i	i	i
CC(C)(C)NCC(=O)N/N=C/c1ccc(OCc2ccccc2)cc1	i	i	i	i	i	16
O=C(Oc1ccc(O)cc1)C12CC3CC(CC(C3)C1)C2	i	i	i	i	i	i
O=C(CCNC(=O)c1ccccc1Cl)Nc1cc(C(F)(F)F)ccc1Cl	i	i	i	i	i	i
COc1ccc(Cl)c(Cn2c(NCc3ccco3)nc3c2c(=O)n(C)c(=O)n3C)c1	i	i	11	i	i	i
Cc1ccc(S(=O)(=O)OCCC2=CC(=O)CCN2Cc2ccccc2)cc1	i	i	i	21	i	i
S=C1N(c2ccccc2)C(c2ccc(Cl)cc2)N2CCCN12 (stereo unspecified)	i	i	i	i	i	i
COc1ccc(OC)c(C(=O)c2c(C)oc3cc([N+](=O)[O-])c(O)c([N+](=O)[O-])c23)c1	i	i	i	i	i	i
Nc1cc(N)nc(SCCOc2ccccc2)n1	i	i	i	23	i	i
CCCCN(C)C(=O)c1ccc(Nc2nc(C(N)CCc3ccccc3)cs2)nc1 (stereo unspecified)	nt	i	i	nt	nt	nt
COC(=O)c1ccccc1-c1c2ccc(=N)cc-2oc2cc(N)ccc12	i	nt	i	39	i	i
O=C(NCc1cccnc1)C1CCN(C(=O)c2ccc(Cl)cc2Cl)CC1	i	i	i	i	i	i
COc1cc2c(cc1OC)C(Cc1ccc(O)cc1)NCC2 (stereo unspecified)	i	i	i	i	i	i
O=[N+]([O-])c1cc(CN2CCCC2)c2cccnc2c1O	i	i	52	i	i	i
COc1cccc(Cl)c1NC(=O)N1CCN(c2ccnc3cc(Cl)ccc23)CC1	i	i	i	i	i	26
O=C(O)C1Nc2c(O)cc(Cl)c([N+](=O)[O-])c2C2C=CCC12 (stereo unspecified)	i	i	14	i	i	i
Cc1ccc(S(=O)(=O)N2CCN(Cc3ccccc3)CC2)cc1	i	i	i	i	i	i
CCN(C(=O)COC(=O)CCCN1C(=O)c2cccc3cccc(c23)C1=O)C1CCS(=O)(=O)C1 (stereo unspecified)	i	i	i	i	i	i
SMILES	PKA-R2B act	E coli Lon inh	Rin1 Abl inh	IDE cell activ	PKA-R1A activ	IDE cell inh
CCc1cccc(C)c1NC(=O)Cn1c(NCCO)nc2ccccc21	i	i	i	i	i	i
O=C(CCCCCN1C(=O)c2ccccc2C1=O)NC1CCCC1	i	i	i	i	i	i
CCOC(=O)C1=C(N)Oc2ccc3ccccc3c2C1c1cccc(O)c1 (stereo unspecified)	i	i	i	i	i	i
CCOC(=O)Cn1c(=NC(=O)c2sc3ccccc3c2Cl)sc2cc(S(N)(=O)=O)ccc21	i	i	i	i	i	i
O=C(O)c1ccccc1Nc1ccc([N+](=O)[O-])c2nonc12	i	i	i	22	i	i
CC(=O)Nc1cc2c(cc1C(=O)c1ccccc1)OCCO2	i	i	i	18	i	i
Cc1[nH]n(-c2ccccc2)c(=O)c1C(C[N+](=O)[O-])c1ccc(F)cc1 (stereo unspecified)	i	i	i	i	i	i
Oc1cc(OCc2ccccc2)ccc1-c1[nH]ncc1-c1ccccc1	i	i	i	23	i	i
O=C(O)c1ccc(N/N=C/c2ccc(-c3ccc(Br)cc3)o2)cc1	i	i	12	i	i	i
CC1(C)C=Cc2c(ccc3c2OC[C@H](c2ccc(O)cc2O)C3)O1	i	i	i	18	i	i
CCOC(=O)C1CCN(Cc2c(O)c3ccccc3oc2=O)CC1	i	i	i	i	i	i
O=C(NCc1ccncc1)C1Cc2c(-c3ccc4c(c3)OCO4)ccnc2O1 (stereo unspecified)	nt	i	i	nt	nt	nt
CCOC(=O)c1ccccc1NC(=O)C1=COCCO1	i	i	i	i	i	i
CC(=O)Oc1cc(C(=O)OCC(=O)NC23CC4CC(CC(C4)C2)C3)cc(OC(C)=O)c1OC(C)=O	i	i	9.8	i	i	nt
Cc1ccc(C)c(N2CCN(C(=S)Nc3ccc4nc(N5CCN(C)CC5)cc(C)c4c3)CC2)c1	i	i	i	22	i	i
CC(=O)c1ccc(OCCCC(=O)N2CCN(S(=O)(=O)c3cc(C)ccc3C)CC2)cc1	i	i	i	i	i	i
CCCCNC(=S)N1CCN(c2nc3ccccc3s2)CC1	i	i	i	i	i	19
Cc1ccc(S(=O)(=O)N[C@H](C(=O)Oc2ccc3c(C(F)(F)F)cc(=O)oc3c2)c2ccccc2)cc1	i	20	i	i	i	i
O=S(=O)(O)c1cc(O)c2c(O)c(N=Nc3cc(Cl)ccc3O)c(S(=O)(=O)O)cc2c1	i	45	11	i	i	i
COc1ccc(CCNC(=O)COC(=O)c2ccc(F)c(S(=O)(=O)N3CCOCC3)c2)cc1	i	i	i	i	i	i
Fc1ccc2[nH]c3c(N4CCN(C5CCCCC5)CC4)ncnc3c2c1	nt	nt	nt	nt	nt	20
Brc1ccc2c(c1)C(C1=NCCN1)c1ccccc1CS2 (stereo unspecified)	i	i	i	i	i	i
COc1ccc(N(C)S(=O)(=O)c2cccc(C(=O)N3CCN(Cc4ccc5c(c4)OCO5)CC3)c2)cc1	i	i	i	i	i	nt
CC1CC(Nc2ccccc2)c2ccccc2N1C(=O)c1ccccc1F (stereo unspecified)	i	i	i	i	i	i
COC(=O)Cn1c(=NC(=O)c2sc3ccccc3c2Cl)sc2cc(S(N)(=O)=O)ccc21	i	i	i	i	i	20
CCN1CCN(c2cc(C)c3cc(NC(=S)N4CCN(c5ccccc5)CC4)ccc3n2)CC1	i	i	i	20	i	i
Oc1c(Cl)cc(CN2CCCCC2)c2cccnc12	i	i	12	i	i	i
CCC1CCCCN1C(=O)c1ccc(OC)c(OC2CCN(C(C)=O)CC2)c1 (stereo unspecified)	i	i	i	i	i	nt

Screening data from PubChem BioAssay.
